Results taken from ChEMBL document CHEMBL3433997, “St. Jude Leishmania screening dataset” (2016).

Columns and labels:
Format in all cases: functional
[1] = biological target: Solute carrier family 2, facilitated glucose transporter member 1 (Homo sapiens) (UniProt P11166); experiment: ST_JUDE_LEISH: Cytotoxicity at 2uM final concentration against transgenic Leishmania Mexicana promastigotes LmGLUT1 that are glucose transport deficient and complemented with the human glucose transporter GLUT1. Activity is measured by DNA content using SYBR green in vitro
[2] = biological target: Hexose transporter 1 (Plasmodium falciparum) (UniProt O97467); experiment: ST_JUDE_LEISH: Cytotoxicity at 2uM final concentration against transgenic Leishmania Mexicana promastigotes LmPfHT that are glucose transport deficient and complemented with the Plasmodium falciparum hexose transporter. Activity is measured by DNA content using SYBR green in vitro
[3] = biological target: Glucose transporter (Leishmania mexicana) (UniProt O61059); experiment: ST_JUDE_LEISH: Cytotoxicity at 2uM final concentration against transgenic Leishmania Mexicana promastigotes LmGT2 that are glucose transport deficient and complemented with the L. Mexicana glucose transporter 2. Activity is measured by DNA content using SYBR green in vitro

Sequence of Solute carrier family 2, facilitated glucose transporter member 1 (Homo sapiens) (P11166 whole entry): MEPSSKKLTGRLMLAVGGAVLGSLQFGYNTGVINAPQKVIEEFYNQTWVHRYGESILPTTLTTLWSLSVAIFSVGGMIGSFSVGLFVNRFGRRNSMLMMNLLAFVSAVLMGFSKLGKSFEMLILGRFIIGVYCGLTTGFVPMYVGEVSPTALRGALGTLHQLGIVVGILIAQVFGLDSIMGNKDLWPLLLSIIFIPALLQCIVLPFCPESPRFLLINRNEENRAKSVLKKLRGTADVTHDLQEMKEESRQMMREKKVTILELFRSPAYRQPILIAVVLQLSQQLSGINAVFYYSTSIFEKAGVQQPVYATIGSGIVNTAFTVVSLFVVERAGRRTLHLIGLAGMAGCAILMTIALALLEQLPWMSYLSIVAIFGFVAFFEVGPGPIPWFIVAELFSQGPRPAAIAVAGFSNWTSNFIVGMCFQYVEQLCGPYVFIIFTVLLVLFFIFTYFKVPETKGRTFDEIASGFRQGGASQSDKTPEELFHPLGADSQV

SMILES | inhibition [1] [%] | inhibition [2] [%] | inhibition [3] [%]
O=C(NC1CCC(N2CCC(Cc3ccc(F)cc3)CC2)CC1)c1cc2ccccc2[nH]1 (stereo not given) | 0.56 | 0.08 | 0.47
Nc1nc(N)c2c(ccc3c2ccn3Cc2ccc(OCc3ccccc3)cc2)n1 | 2.4 | -1.46 | -0.6
COc1ccc(Cl)cc1NC(=O)Nc1cc(C)nc2ccccc12 | 7.32 | 12.8 | 2.81
CN(C)Cc1c(O)ccc2[nH]c(-c3cccc(F)c3)nc12 | 2.87 | 2.53 | 0.64
Cc1ccc(-n2nc(-c3ccccc3)c3cc(C(=O)NCCN)sc32)cc1 | -2.29 | -1.78 | -6.61
COc1cc(Nc2ccnc3cc(-c4nccs4)ccc23)ccc1OCCCc1nc2ccccc2[nH]1 | 3.6 | 4.2 | 4.89
Cc1ccccc1Cn1c(CN2CCC(C(=O)NC3CC3)CC2)cc2ccccc21 | 2.57 | 1.99 | 5.38
O=c1ccccn1CCCC1CCCCN1 (stereo not given) | 12.2 | 12.2 | 13.5
CCCc1cc(Cc2cnc(N)nc2N)cc2c1OC(C)(C)C2 | 5.74 | 3.03 | 2.58
CCCc1c(Cl)cc(CNCCCNc2nc3ccncc3[nH]2)cc1Cl | 1.35 | 3.89 | 1.39
COc1ccccc1C1CCN(C2CCC(NC(=O)/C=C/c3cccc(Cl)c3)CC2)CC1 (stereo not given) | 3.59 | 0.95 | -0.85
CCOc1cc(NCCSCc2nc[nH]c2C)nc2ccccc12 | -1.28 | -0.61 | -3.84
Cc1cc(OCCCN2CCC(NS(=O)(=O)c3cccc(Br)c3)CC2)c2ccccc2n1 | 10.9 | 9.48 | 9.99
CCOC(=O)c1c(CNc2ccncc2)n(C)c2cc(Br)c(OC(C)=O)cc12 | -0.11 | 2.99 | 1.88
Cc1cccc(Cn2c(C(N)=O)nn(-c3ccc([N+](=O)[O-])cc3C#N)c2=S)c1 | 11.5 | 11.7 | 11.7
Oc1ccccc1CN1CCN(C(c2ccccc2)c2ccccc2)CC1 | 3.02 | 6.5 | -0.06
O=S(=O)(Nc1ccc(-c2ccc(CN3CCCC3)cc2)cc1)c1cccc2cccnc12 | 78 | 85.2 | 71.7
CC(C)C(=O)NC(c1ccc(N(C)C)cc1)c1cc(Cl)c2cccnc2c1O (stereo not given) | 3.89 | 4.2 | 1.29

SMILES | inhibition [1] [%] | inhibition [2] [%] | inhibition [3] [%]
Cc1nc(-c2cccc(NC(C)C(=O)Nc3cc(C(F)(F)F)ccc3N3CCOCC3)c2)cs1 (stereo not given) | 0.08 | 0.47 | 0.96
COc1cccc2c(Oc3ccccc3C)ccnc12 | -0.44 | -1.86 | 0.33
N#Cc1cccc(NC(=O)c2cccc(S(=O)(=O)NC3CCN(CC4CCCCC4)C3)c2)c1 (stereo not given) | 0.54 | 1.11 | 3.37
Cc1cc(N2CCC(NS(=O)(=O)c3ccccc3)CC2)nc(Nc2cccc(C#N)c2)n1 | 44.5 | 41.9 | 45.6
NC[C@H](CC1CCCCC1)NC(=O)c1ccc(-c2ccnc3[nH]ccc23)s1 | 7.16 | 3.21 | 2.91
O=C(c1ccc([N+](=O)[O-])o1)N1CCN(c2ccccc2)CC1 | 3.6 | 1.95 | 1.09
COc1ccc(S(=O)(=O)N2CCOCC2)cc1NC(=O)c1cc2ccccc2o1 | 2.09 | 3.19 | 1.69
CN1CCCN(Cc2ccc(-c3ccc(NS(=O)(=O)c4cccc5cccnc45)cc3)cc2)CC1 | 5.67 | 3.68 | 0.05
COc1ccc(CNCc2ccc(-c3ccc(-c4nc5cccc(C)c5[nH]4)cc3)cc2)cc1 | 18.1 | 17.2 | 10.3
CC(=O)Nc1ccc(CN(Cc2ccc(OC(C)(C)C)cc2)Cc2ccc3c(c2)OCCO3)cc1 | 7.25 | 3.27 | 6.45
OCCN1CCN(Cc2ccc(-c3cccc(-c4nc5cc(F)ccc5[nH]4)c3)cc2)CC1 | 2.82 | -0.2 | 0.18
CCCCN1CCN(c2cc(NS(=O)(=O)c3ccc(C(=O)Nc4ccc(C(F)(F)F)cc4)cc3)ccc2OC)CC1 | 3.79 | 5.5 | 0.69
CCN(CCCN1CCCCC1)c1cc(C)nc(Nc2ccc(C)cc2Br)n1 | 4.17 | 4.38 | 4.15
CC(Nc1ccc2c(c1)OCCO2)C(=O)Nc1cc(C(F)(F)F)ccc1N1CCOCC1 (stereo not given) | 7.38 | 8.1 | 6.63
CN1CCN(CCCNc2ncc3c(-c4ccc(NC(=O)Nc5cc(C(F)(F)F)ccc5F)c(F)c4)nn(C)c3n2)CC1 | -0.98 | -3.33 | 7.86
CN1CCN(c2ccc(-c3cccc(NC(=O)c4ccc5ccccc5c4)c3)nn2)CC1 | 14 | 10.9 | 7.19
Oc1ccc(CCNc2nc(NCCCOc3cc(CN4CCCCC4)ccc3F)nc(N3CCNCC3)n2)cc1 | 1.98 | 4.72 | 5.14
